Measured values as given in ChEMBL document CHEMBL4513216, “Probing the Open Global Health Chemical Diversity Library for Multistage-Active Starting Points for Next-Generation Antimalarials” (ACS Infect Dis, 2020).
Screen size: about 69,000 compounds; about 8,600 (12%) showed an effect of 50% or more. The entries come from a sample that favours strong results as a whole.

system: Plasmodium berghei; experiment: Screen against P. berghei liver stage (PbLuc), transformed with Luciferase, at 10uM; assay type: functional, HepG2; details: tested at 10 uM

Compound	INHIBITION [%]
O=S(=O)(Cc1ccc(F)c(Cl)c1)NCCOc1cccnc1	-11.4
CN1CCC(NC(=O)Nc2ccc(Cl)c(F)c2)C1=O (stereo unspecified)	-6.39
O=C(c1cnco1)N1CCCC(Cc2cccc3ncccc23)C1 (stereo unspecified)	51.2
Cc1cc(CN2CCC3(CC2)CC(Nc2ncccn2)CO3)nn1C (stereo unspecified)	-0.813
CCN(Cc1c(C)nn(CC)c1C)S(=O)(=O)c1cn(C)nc1C	8.49
CCc1cc(O)nc(C2CCCN2C(=O)COC)n1 (stereo unspecified)	30.8
CCC(CC)c1cc(CNC(=O)N2CCC(CO)CC2)on1	40.4
Cc1ncccc1C(=O)NCc1ccccc1CN(C)Cc1ccco1	67.3
CC(=O)NCC1(COc2cnccn2)C[C@@H](O)[C@@H](O)C1 (stereo partly specified)	-3.52
CC(C)C(CNC(=O)CCn1cncn1)N1CCc2ccccc2C1 (stereo unspecified)	60.5
FC(F)(F)c1cc(C2CCN(c3cnccn3)CC2)n2ccnc2n1	-7.98
O=C(Cn1c(=O)[nH]c2cn(-c3ccccc3)c(=O)n21)Nc1ccccc1	23.2
CNCCNc1ccc(-c2nc(-c3cccc(OC)c3OC)no2)cn1	25.8
O=C(c1cc(Br)ccc1-n1cnnn1)N1CCCCC1	24.2
CCNC(=O)CCC(=O)N1CCC(Oc2cc(C)ccc2C)CC1	14.9
CS(=O)(=O)N1CC[C@@H]2O[C@@H](COCC(=O)N3CCCC3)CC[C@@H]21	1.9
CC(C)CC(C)N(C)Cc1nnc(-c2ccco2)o1 (stereo unspecified)	-17.5
COc1cc(-c2nc3c([nH]2)CCCNC3=O)ccc1O	-53
CN(C)c1ncc(CN2CCOC(C(=O)Nc3ccccc3)C2)cn1 (stereo unspecified)	23.9
O=C1Nc2ccccc2CC12CCN(CCO)C2 (stereo unspecified)	-36.2
CN(C)CCOc1ccc(N(C)S(=O)(=O)c2cnn(C)c2)cc1	32.3
Cc1ccccc1-n1nc(C)c(CN(C)C(C)Cc2ccccn2)c1C (stereo unspecified)	24
O=C1NC(c2ccccc2)=N[C@@]12CC[C@@H]1CN(Cc3cccnc3)C[C@@H]12	33

Compound	INHIBITION [%]
c1ccc(-c2cc(CN3C[C@H]4CC[C@@H](C3)N(CC3CCC3)C4)on2)cc1	86.8
c1ccc(CN2CCC3(CC2)CC(Nc2nccs2)CO3)nc1 (stereo unspecified)	53.2
CN(C(=O)c1ccc[nH]1)C1CC(=O)N(Cc2ccccc2)C1=O (stereo unspecified)	15.2
CCC(C(=O)Nc1ccc(-c2nc(C)n[nH]2)cc1)N1CCCC1=O (stereo unspecified)	59.1
Cc1noc(C)c1CCC(=O)Nc1ccn(C)n1	71.2
Cc1ccc(NC(=O)CNC(C)CN2CCCCC2)c(F)c1 (stereo unspecified)	63.8
Clc1cc(CN2CCCN3CCCC3C2)c2ncccc2c1 (stereo unspecified)	55
O=C(c1ccncc1)N1CCC(Oc2cccc(C(F)(F)F)c2)CC1	10.5
COc1ccc(CN2C[C@H]3CN(c4ccsc4)C(=O)[C@H]3C2)cc1	50
Cn1ccc(C(=O)N2CCN(CC(O)C(C)(C)C)CC2)cc1=O (stereo unspecified)	25.6
CC(C)CNC(=O)COc1cccc[n+]1[O-]	-12.1
COCC1CCN(c2ccnc3ccsc23)C1 (stereo unspecified)	79.5
N#Cc1cccnc1OC1CCN(C(=O)c2cc(C3CC3)on2)CC1	34.3
CCN(CC)S(=O)(=O)N1C[C@H]2CC[C@@H](C1)N(Cc1cscn1)C2=O	51.1
Cc1nc(C)n(CC2CN(Cc3cccc4ccccc34)CCO2)n1 (stereo unspecified)	37.4
O=C(CCc1cc2n(n1)CCN(CCCn1cccc1)C2)N1CCCC1	-1.54
CC(C)c1nnc(NC(=O)Cc2ccc(F)cc2)[nH]1	51.1
c1coc(-c2nc(CNC3CCC4(CCNCC4)CC3)no2)c1	33.1
Cc1nnc(CN(C)C2CCCN(Cc3noc(C4CC4)n3)C2)o1 (stereo unspecified)	27.8
Cc1cnn(CC2CN(Cc3nc(-c4cccnc4)no3)CCO2)c1 (stereo unspecified)	-4.94
CC(C(=O)N1CCCN(Cc2ccc(C#N)cc2)CC1)n1cccn1 (stereo unspecified)	19.583
NCC1(c2cccc(F)c2)CCOCC1	50.2
Cc1cccc(C(C(=O)N(C)CCc2cn[nH]c2)N(C)C)c1 (stereo unspecified)	42.6

Compound	INHIBITION [%]
Cc1nn(C)c(C)c1-c1nc2cc(S(=O)(=O)N3CCCC3)ccc2n1C	-28
Cc1cnn(CCNCc2csc(-c3ccc(C)o3)n2)c1	15.3
Cc1nc2ccccn2c1CN1C[C@@H](CN2CCOCC2)[C@@H](CO)C1	12.8
c1cc(CCNc2ncnc3c2CCN(Cc2ccoc2)CC3)ccn1	12.8
CCc1cnc(CN(C)C2CCN(CC(=O)Nc3nccs3)C2)o1 (stereo unspecified)	52.3
O=C1NCCCC1NC(=O)C1(c2cccc(Cl)c2)CCC1 (stereo unspecified)	-2.27
Cc1nc(C)n(CC2CN(Cc3ccccc3OC(C)C)CCO2)n1 (stereo unspecified)	26.5
Cc1nccn1CCC1CCN(c2ccncn2)CC1	35.8
Cn1nccc1C(=O)N1C[C@@H]2CC[C@H](Oc3cccc(F)c3)[C@@H]2C1	25.6
COC(=O)C(c1ccccc1)N(C)C(=O)c1ccnc(C)n1 (stereo unspecified)	23.7
CN(C)c1cc(C2CCCN2C(=O)c2ccc(=O)n(C)c2)ccn1 (stereo unspecified)	-76.7
Cc1ccc(N2CCC3(CC2)CCN(C2CCOCC2)CC3)nn1	58.7
CN(C)S(=O)(=O)N1CC[C@]2(O)CCN(c3cc(C#N)ccn3)C[C@@H]2C1	36.5
CCc1nc(CN(C)C2CCN(CCc3cccs3)C2)no1 (stereo unspecified)	-79.1
Cc1csc(Nc2cc(C3CN(c4ccncn4)C3)nc(C)n2)n1	68.4
Cc1cc(C)nc(C2CCN(C3CCOCC3)C2)n1 (stereo unspecified)	-10.4
COc1cccc(NC(=O)NCC2CCCN(C3CCOCC3)C2)c1 (stereo unspecified)	58.8
Cc1sc2ncnc(N3CCCC3Cn3cccn3)c2c1C (stereo unspecified)	-53
CC1(c2nccs2)CCN(C(=O)CC2CCOCC2)CC1	-1.25
COCC(=O)NCCc1nc(N(C)C)ncc1-c1ccncc1	14.325
Cc1ccc(O)c(C(=O)N2C[C@@H](C(=O)O)[C@H](c3ccccc3)C2)c1	19.4
OCc1cnc(Nc2ccccc2)nc1	-7.27
CCOC(=O)NCCNC(=O)c1cc2ccccc2nc1N1CCCC1	-7.36

Compound	INHIBITION [%]
Cc1cnn(CC2CCCN2CC(=O)Nc2cc(C)no2)c1 (stereo unspecified)	-0.219
CCSCCNC(=O)c1cnc(-c2ccccc2)nc1O	40.3
Cc1ccc(OCC(O)CN2CCC(Cn3cc(C)cn3)CC2)cc1 (stereo unspecified)	33.3
O=S(=O)(c1ccc(F)cc1)N1CC[C@H]2[C@H]1CCN2c1ncccn1	2.4
CCS(=O)(=O)N1CCC2(CC(=O)N(c3cnn(C)c3)C2)C1 (stereo unspecified)	-13.7
Cc1cccc(CN2C(=O)CC[C@@H]3[C@H]2CCN3C(=O)c2ccsc2)n1	14.8
Cc1cccc2c1C(=O)NC(c1cnc(C3CCC3)s1)N2 (stereo unspecified)	-91.5
Cc1cccc(NC(=O)[C@@H]2CCCN2Cc2cnc3ccccn23)n1	45.7
CC(C)c1cnc(CN(C)C2CCN(CCCc3cnn(C)c3)C2)o1 (stereo unspecified)	-7.31
O=C1CC2(CCCCN2C(=O)c2ccccc2)CN1CC1CC1 (stereo unspecified)	29.7
CCC(NC(=O)NCc1cccc(N(C)C)n1)c1ccccc1OC (stereo unspecified)	6.83
O=C(CCCN1CCOC1=O)Nc1cnn(-c2ccccc2Cl)c1	33.8
Cc1ccc(OC2(C(=O)NC(C)c3csc(C)n3)CCNCC2)cc1 (stereo unspecified)	41.2
COC[C@@]12CCO[C@@H]1CCN(C(=O)COc1ccc(C)cc1)C2	-3.52
CCS(=O)(=O)N1CCC2(CCC2NC(=O)c2ccn(C)c2)CC1 (stereo unspecified)	8.53
Cc1nn(C)c2cn(CC(=O)NC3CCSCC3)nc12	19.8
O=C(CCOc1ccccc1F)N1CCCC(n2cncn2)C1 (stereo unspecified)	36.065
CCc1ccc(O)c(C(=O)N2CCCN(CC(=O)N(CC)CC)CC2)c1	-1.57
Cc1nonc1NC(=O)CCn1cc(Br)ccc1=O	20.3
COC(CNC(=O)C1CCCC1)c1ccc(C)s1 (stereo unspecified)	24.7
CC(CNC(=O)NCc1ccco1)N1CCc2sccc2C1 (stereo unspecified)	-12.5
Cc1nc(CN2CCN(C(=O)c3ccnc(N(C)C)c3)CC2)cs1	43.2
c1cncc(CN2CCc3c(CNc4nccs4)n[nH]c3C2)c1	33

Compound	INHIBITION [%]
CC(=O)N[C@H]1CCO[C@@H](c2cccc(NC(=O)c3cccc(F)c3)c2)C1	6.74
CC(=O)N1C[C@H]2CC[C@@H](C1)N(C(=O)CCc1n[nH]c3c1CCCC3)C2	48.5
Cc1ccc(CN(Cc2cc(C)no2)C2CC2)cc1	53.2
Cc1ncsc1CCN(C)C(=O)CN1CCCCC1=O	39.4
COc1ncccc1CN1CCC2(CC1)CC(OCC1CC1)CO2 (stereo unspecified)	56.4
Cc1csc([C@@H]2C[C@H]3CN(c4ncc(F)cn4)C[C@H]3O2)n1	22.6
Cc1nc(C)n(CCNC(=O)C2(C)CC(c3ccccc3)=NO2)n1 (stereo unspecified)	23
Cc1noc(C(C)N2CCN(CC(=O)N3CCCC3)CC2)n1 (stereo unspecified)	8.99
COc1c(CNC(C)c2sc(C)nc2C)c(C(C)C)nn1C (stereo unspecified)	33.7
COCCNC(=O)c1sc2ccccc2c1C1CCC(CN)CC1 (stereo unspecified)	3.48
COCCN1CCOCC2(C1)CN(C(=O)c1conc1C)CCO2 (stereo unspecified)	53.4
N#Cc1c(N)nc2c(c1C1CCOC1)CCc1cc(O)ccc1-2 (stereo unspecified)	-3.12
COCc1noc(CN2C(=O)OC[C@@H]2C(C)C)n1	14.6
O=C(O)c1cnc(N2CCC(O)CC2)nc1COc1ccc(F)cc1	46.1
OCCN1CCC(Cc2nccs2)CC1	13.955
Cc1c(NCC(C)(C)C)cccc1C(=O)NCc1ncnn1C	-30.1
COc1cc(F)c(NCc2nc3ccccc3n2C)cc1OC	59.8
O=C(Cc1cccs1)N1CC[C@H]2[C@@H]1CCC(=O)N2c1cccnc1	30.7
Cc1cccnc1NCCNC(=O)c1cnc(-c2ccccn2)nc1O	92.1
